Biological target: T1, NL_v2_PPR7 (Artificial Sequence)
T1 chain: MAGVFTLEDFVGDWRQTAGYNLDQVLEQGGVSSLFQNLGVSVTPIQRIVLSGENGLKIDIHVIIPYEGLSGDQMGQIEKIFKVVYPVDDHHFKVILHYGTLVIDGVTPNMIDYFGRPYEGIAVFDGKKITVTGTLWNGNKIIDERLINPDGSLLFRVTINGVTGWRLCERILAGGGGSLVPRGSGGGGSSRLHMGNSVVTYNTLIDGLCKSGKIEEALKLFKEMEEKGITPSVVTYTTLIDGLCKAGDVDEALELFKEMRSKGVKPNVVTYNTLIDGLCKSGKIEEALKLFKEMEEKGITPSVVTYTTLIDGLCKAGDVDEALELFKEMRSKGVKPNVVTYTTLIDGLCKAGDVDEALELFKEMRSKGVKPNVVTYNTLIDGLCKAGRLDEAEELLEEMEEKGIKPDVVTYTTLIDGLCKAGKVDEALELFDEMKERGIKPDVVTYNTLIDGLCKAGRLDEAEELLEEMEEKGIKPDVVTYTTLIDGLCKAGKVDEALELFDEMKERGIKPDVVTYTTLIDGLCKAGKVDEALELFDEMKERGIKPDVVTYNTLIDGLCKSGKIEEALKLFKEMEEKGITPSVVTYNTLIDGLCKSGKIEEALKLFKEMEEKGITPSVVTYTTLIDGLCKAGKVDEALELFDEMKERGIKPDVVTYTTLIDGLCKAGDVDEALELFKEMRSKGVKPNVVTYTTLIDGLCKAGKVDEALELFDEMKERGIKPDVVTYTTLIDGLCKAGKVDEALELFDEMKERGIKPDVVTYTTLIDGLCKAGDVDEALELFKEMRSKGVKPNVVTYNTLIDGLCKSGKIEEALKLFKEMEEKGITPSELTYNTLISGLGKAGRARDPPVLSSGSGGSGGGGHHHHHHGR
Assay: RPB-ELISA
Details: tags: N-terminal luciferase, C-terminal 6xHis; label: 5'-biotin; ssRNA
Description: RNA probes consisting of a designed 30-base sequence containing 18 bases of the target sequence and modified by biotinylation at the 5′ end (RNA_1, RNA_2, RNA_3, RNA_4, and RNA_5, SEQ ID NOS: 61 to 65) were synthesized (Grainer). To a streptavidin-coated plate (Thermo fisher), the 5′-end biotinylated RNA probes were added, reaction was allowed at room temperature for 30 minutes, and the plate was washed with a lysis buffer (20 mM Tris-HCl, pH 7.6, 150 mM NaCl, 5 mM MgCl₂, 0.5% NP-40, 1 mM DTT, 0.1% BSA). For background measurement, wells to which RNA was not added, but 100 μL of the lysis buffer, 1 μL of 100 mM DTT, and 1 μL of 40 unit/4 RNase inhibitor (Takara, 2313A) were added were also prepared. Then, 200 μL of a blocking buffer (20 mM Tris-HCl, pH 7.6, 150 mM NaCl, 5 mM MgCl₂, 0.5% NP-40, 1 mM DTT, 1% BSA) was added, and the plate surface was blocked at room temperature for 30 minutes. Then, 100 μL of E. coli lysate containing luciferase-fused PPR protein having a luminescence level of 1.5×10⁸ LU/μL was added to each well, and the binding reaction was allowed at room temperature for 30 minutes. The well was washed 5 times with 200 μL of a washing buffer (20 mM Tris-HCl, pH 7.6, 150 mM NaCl, 5 mM MgCl₂, 0.5% NP-40, 1 mM DTT). […] The background (luminescence signal value obtained with adding the PPR protein and without adding RNA) was subtracted from the luminescences of the samples to which a solution containing each RNA and PPR protein was added, and the obtained values were used as the binding powers between the PPR protein and RNA.
By using the v2 motif, PPR proteins for 23 kinds of target sequences (T_1 to T_3, and T_5 to T_24, SEQ ID NOS: […]) were prepared (NL_v2_PPR1 to 3, and NL_v2_PPR5 to 24, SEQ ID NOS: 56 to 58 and 70 to 88), and RPB-ELISA was used to analyze bindings of all the combinations. The experimental method was the same as that used in Example 3.

Row | Sequence | binding signal [log2 luminescence]
1 | GGUUAGAGAUACAGUGUG | 20.6
2 | GACUCAGGAAUCGGCUCU | 20.5
3 | GUCAGAGGGUUCUGGAUU | 21.1
4 | GGUGGUGAGGCCCUGGGC | 21.4

— patent US20220289795, “EFFICIENT METHOD FOR PREPARING PPR PROTEIN AND USE OF THE SAME” (EditForce, Inc., published 2022)
